HIV TAR-Tat: HIV-1 TAR-Tat binding disruption; HIV-1 TAR RNA, Tat peptide displacement FRET; hits give high values; z-score (no concentration beside the values); 100,000 tested, 0.6% active; active = z-score of 3 or more in at least 2 runs
CDC25B-CDK2 inh: human CDC25B-CDK2/CyclinA binding inhibition. z-score (concentration not given with the values). 94,000 tested, 0.72% active. AID 1259370. P30305+P24941. HTRF CDC25B-CDK2/CyclinA binding, anti-His/anti-Flag; hits give high values; in the data active = z-score above about 3.2
Numbers stand for hits; - = inactive; . = no result given. In the library only some 0.93% were active in any assay of this set; here they are far more common.

SMILES	HIV TAR-Tat	CDC25B-CDK2 inh
CN(Cc1ccccc1)c1nnc(NC(=O)NCc2ccccc2)s1	8	-
CCOc1cc(/C=C2\SC(=Nc3cccc(Cl)c3C)NC2=O)ccc1O	.	-
CC(=O)N1CCCC1c1nc2ccccc2[nH]1 (stereo unspecified)	-	-
COc1ccc(C2CC(=O)N3CN(C4CCCC4)CSC3=C2C#N)cc1OC (stereo unspecified)	-	5.9
COc1cccc(N2CC(c3nc4ccccc4n3CCOc3ccccc3)CC2=O)c1 (stereo unspecified)	-	-
CC(=O)N1N=C(c2cc(C)nc3ccccc23)OC1c1cccs1 (stereo unspecified)	3.8	.
C=CCc1cccc(C2OCCn3c(-c4ccc(OC)cc4)c4c(=O)n(C)c(=O)n(C)c4c32)c1O (stereo unspecified)	-	-
COc1ccc(-n2nnc(-c3nc(-c4cccnc4)no3)c2N)cc1	-	.
CCCCOC(=O)C1=C(C)NC2=C(C(=O)CC(c3ccccc3)C2)C1c1ccco1 (stereo unspecified)	-	-
CC1CCC(NC(=O)C2(C)Cn3c(cc4occc43)C(=O)N2CCN2CCOCC2)CC1 (stereo unspecified)	-	.
Cc1ccc(C2CC(=O)N3CN(c4ccc(Br)cc4)CSC3=C2C#N)o1 (stereo unspecified)	-	7.3
O=c1c(O)c(-c2cc(O)c(O)c(O)c2)oc2cc(O)cc(O)c12	38	-
Cn1c(=O)c2c(-c3ccccc3Br)n(-c3ccccc3)cc2n(C)c1=O	-	-
COc1cc(N2CCn3c(nc4cc(Cl)ccc43)C2)ccc1NS(C)(=O)=O	-	-
COC(=O)c1ccc(C2/C(=C(/O)c3ccc(C)cc3)C(=O)C(=O)N2c2cccnc2)cc1 (stereo unspecified)	-	12.2
O=C(O)CCSc1ncnc2c1sc1cccc(F)c12	5.4	-
Fc1ccc(NCc2ccncc2)cc1	-	15
Cc1[nH]c2ccc(-c3nnc(SCC(N)=O)o3)cc2c1C	.	-
Cc1nc(N(C)C)ncc1C(=O)NCCC1=CCCCC1	-	.
Cn1c(=O)c(C(=O)O)nc2ccccc21	-	-
CC1CN(C(=O)Nc2ccc(Cl)cc2)c2ccccc2O1 (stereo unspecified)	3.9	.
O=C(NCCCN1CCc2ccccc2C1)Nc1ccc(Br)cc1	-	9.21
O=C(O)c1cc(-c2ccc(O)cc2)nc2ccc(Br)cc12	.	-
CN(CCCNC(=O)C1CCN(C(=O)c2cc3sccc3n2C)CC1)C1CCCCC1	-	-
CCOc1ccc(OCC)c(NS(=O)(=O)c2ccc3c(c2)NC(=O)C(C)S3)c1 (stereo unspecified)	-	.
SMILES	HIV TAR-Tat	CDC25B-CDK2 inh
CCC(C)C1NC(=S)N(Cc2ccccc2)C1=O (stereo unspecified)	.	-
O=C(CCCN1C(=O)c2cccnc2Sc2ccccc21)NC1CCCC1	-	.
Cc1ccc2c(c1)C(=O)C(=O)N2Cc1ccccc1OC(C)C	-	-
Cc1ccc(S(=O)(=O)c2nnn3c2nc(NCCCOC(C)C)c2sccc23)cc1	-	.
Clc1ccc(C2CC(c3ccc(-c4ccccc4)cc3)Nc3nnnn32)cc1 (stereo unspecified)	-	.
CC(=O)Oc1cccc(O)c1	-	.
O=C(O)c1ccccc1-c1c2ccc3cc(O)ccc3c2oc2c1ccc1cc(=O)ccc12	25	-
O=C1c2ccccc2C(=O)c2c(NCCc3ccc(O)cc3)ccc(NCCc3ccc(O)cc3)c21	.	-
CCN(CC)CCOc1ccc2c(c1)C(=O)c1cc(OCCN(CC)CC)ccc1-2	-	.
O=C(CCSc1nnc(NC2=NS(=O)(=O)c3ccccc32)s1)Nc1ccccc1	-	-
CCc1cc2c3c([nH]c2cc1S(=O)(=O)Nc1ccc(F)cc1F)CCCC3=O	-	.
CN(CC(=O)Nc1nc2ccc(Cl)cc2s1)S(=O)(=O)c1ccc2[nH]c(=O)ccc2c1	-	.
Cn1c(=O)[nH]c2nnc(-c3ccc4c(c3)OCO4)nc2c1=O	-	-
COc1ccc(CCNS(=O)(=O)c2ccc(-c3ccc(=O)[nH]n3)s2)cc1OC	-	.
CCc1ccc2ncc(S(=O)(=O)c3ccccc3)c(N3CCCC3)c2c1	-	9.11
COC(=O)c1ccc(Nc2nncc(=O)[nH]2)cc1	-	6.3
COc1ccc2ccccc2c1C1CC(=O)N2CN(C3CCCCC3)CSC2=C1C#N (stereo unspecified)	-	6.1
O=C(CCc1nc2sc3c(c2c(=O)[nH]1)CCCCC3)N1CCN(c2ncccn2)CC1	-	.
O=C(O)c1ccc(-c2cc(C(=O)O)c3c(-c4ccccc4)[nH]nc3n2)cc1	-	.
O=C1CCCC2=C1C(c1cccs1)n1nc(SCc3cccc(Cl)c3)nc1N2 (stereo unspecified)	-	-
Cc1ccc(C)c(Nc2nc3ccc(C)cc3n3nnnc23)c1	-	-
O=C(O)c1ccc2nc(-c3cccc(-c4nc5ccc(C(=O)O)cc5[nH]4)c3)[nH]c2c1	.	7.3
COc1ccc(/C=C(\C#N)C(N)=S)cc1	.	-
OC(COc1cccc2cccnc12)Cn1c2ccccc2c2ccccc21 (stereo unspecified)	-	-

Source: PubChem BioAssay (Center for Chemical Genomics, University of Michigan)
